# Assay results: PubChem BioAssay AID1851 (National Center for Advancing Translational Sciences (NCATS), 2009)
# The campaign covered roughly 16,000 compounds. About 2,600 (16%) were called active. About 20% were inconclusive and are not listed. Only a sample is shown. Unmarked numbers belong to inactive results. Calls follow the shape of the dose curve; as a rule, active = well fitted curve in the direction sought with a large enough effect; inconclusive = small, poorly fitted or top-dose-only effect, or effect the other way; inactive = no such curve, though single readings can be large or run the other way.
# Target: Cytochrome P450 2D6 (Homo sapiens) (UniProt P10635)
# Experiment: Cytochrome panel assay with activity outcomes
# Settings: recombinant CYP, pro-luciferin dealkylation, luminescence, p450-cyp2d6; series mostly up to 57.1 µM
# % is scaled to controls: 0 for no effect and ±100 for the full control effect.
# Sequence of Cytochrome P450 2D6 (Homo sapiens) (P10635 whole entry, looked up): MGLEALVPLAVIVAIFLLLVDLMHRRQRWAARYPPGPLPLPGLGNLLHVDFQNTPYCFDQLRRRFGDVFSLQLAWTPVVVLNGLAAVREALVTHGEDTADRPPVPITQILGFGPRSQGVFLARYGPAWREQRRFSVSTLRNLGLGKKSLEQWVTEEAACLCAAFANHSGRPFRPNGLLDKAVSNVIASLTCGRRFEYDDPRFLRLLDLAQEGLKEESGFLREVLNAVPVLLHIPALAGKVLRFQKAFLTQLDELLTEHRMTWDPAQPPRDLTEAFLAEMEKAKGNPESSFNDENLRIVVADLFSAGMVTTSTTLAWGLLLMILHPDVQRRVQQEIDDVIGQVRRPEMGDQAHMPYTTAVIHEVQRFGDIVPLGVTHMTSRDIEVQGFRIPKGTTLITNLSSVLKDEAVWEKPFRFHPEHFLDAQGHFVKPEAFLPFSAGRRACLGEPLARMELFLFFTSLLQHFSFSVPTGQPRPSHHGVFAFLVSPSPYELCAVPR
Compound,AC50,"activity, negative = inhibition"
COc1ccc2c(C)cc(N3CCOCC3)nc2c1,inactive,–
Cc1cc(C)c2cc(C#N)c(NCCOC(=O)c3ccccc3C)nc2c1,inactive,–
CC(C)Oc1cccc(-n2c(CCc3c[nH]c4ccc(Br)cc34)nc3ccccc3c2=O)c1,inactive,–
CN1CCN(c2ccc([N+](=O)[O-])cc2S(=O)(=O)N2CCOCC2)CC1,inactive,–
CCOc1ncccc1C(=O)OCC(=O)Nc1cc(C)ccc1C,inactive,–
NC(N)=N/N=C(\c1ccc(Cl)cc1)C1CC1,–,1.81% [at 11.4 µM]
COc1cccc(Nc2ncc3ncc(=O)n(CCC#N)c3n2)c1,inactive,–
c1cncc(-c2cncnc2NC2CCNCC2)c1,inactive,–
COc1ccccc1NC(=S)NNC(=O)c1c(Cl)c(C)nn1C,inactive,–
CC(=O)CC(=O)Nc1ccc2ccccc2c1,–,15.5% [at 11.4 µM]
O=C1c2ccccc2N[C@H](c2cc(Cl)cc(Cl)c2O)N1CCc1ccccn1,–,15% [at 11.4 µM]
O=C(c1cnccn1)N1CCC2(CC1)CN(Cc1cc(C(F)(F)F)cc(C(F)(F)F)c1)C2,0.398 µM (active),–
CC(C)c1ccc2nc3sc(C(=O)N4CCc5ccccc5C4)c(N)c3cc2c1,inactive,–
Clc1ccccc1-c1nc(-n2ccnc2)c2ccccc2n1,12.6 µM (active),–
CO[C@H]1COC(=O)[C@@H](Cc2ccccc2)NC(=O)[C@@H](C)COC(=O)C/C=C\[C@@H]1C,–,2.58% [at 11.4 µM]
Cc1c(/C=N/NC(=O)c2ccc3c(c2)OCO3)cnn1C,inactive,–
COc1cc(CC(=O)O)ccc1O,inactive,–
CC(C)c1ccc(NC(=O)N(CCc2nc3ccccc3[nH]2)C2CCCC2)cc1,2.51 µM (active),–
NCCCCCCCCCCN,inactive,–
CCOC(=O)c1sc2nc(CC(=O)OC)nc(NCc3ccc(F)cc3)c2c1C,25.1 µM (active),–
CC(=O)NCCNc1ccnc(-c2ccccc2C)n1,inactive,–
Cc1nn(C)c(Oc2cccc(Cl)c2)c1C=O,inactive,–
Cc1cc(CNC(=O)[C@H]2C[C@@H]2[C@H](NP(=O)(c2ccccc2)c2ccccc2)c2ccccc2)nn1C,inactive,–
Cc1noc(C)c1-c1nccc(N2CCOCC2)n1,inactive,–
FC(F)(F)c1cnc(/C=C/Nc2ccccc2Cl)c(Cl)c1,inactive,–
Cn1c(=O)c2c(nc(N/N=C\c3ccccc3C(=O)O)n2C)n(C)c1=O,–,5.12% [at 11.4 µM]
